AC50 data for 93 compounds are collected here from PubChem BioAssay AID463205 (Broad Institute, 2010).

Molecules are shown by their SMILES. Screen size: about 2,400 compounds; about 20 (0.8%) were called active. Many of the other results were omitted from the sample, so actives are more common in it than they were. A number with no mark means an inactive call.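 Rule for the calls: active = AC50 no more than ten times the highest tested concentration, or full inhibition at every dose giving a flat fit (cut at about 30 µM in these data); inconclusive = flat fit with activity between 30% and 70%, or poor-quality invalid fit; inactive = AC50 more than ten times the top tested dose.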 Some results are limits rather than exact numbers.

The nature of this test: inhibitors of ADP-Glo detection reagents, dose response, artefact control for GSK-3a inhibitor project, biochemical, luminescence, cell-free, homogeneous (AID 463205).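 Note: kinase-free counter-screen against the ADP-Glo detection reagents only; potency is for inhibitors that reduce the luminescence signal.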 The conditions noted are these: 5 uM ADP.
What is called AC50 is the concentration giving half of the maximal activity seen. Consider `Cc1cccc2c(N=Nc3ccccc3)c(O)[nH]c12`, for which the AC50 was greater than 30 µM.

Turning to `CCOC(=O)CC(C#N)c1c[nH]c2ccccc12` (stereo not drawn), the AC50 was greater than 30 µM.

Take `Cc1ccc(S(=O)(=O)N2CCN(CC(=O)N/N=C\c3ccccn3)CC2)cc1`: the AC50 was greater than 30 µM.

Regarding `Cc1nc2cc(-c3ccccc3)ccc2o1`, the AC50 was greater than 30 µM.

`O=C(NCCCn1ccnc1)C(=O)NC1CCCCC1`: the AC50 was greater than 30 µM.

For `CNc1ccc(/C=C/C(=O)c2ccc3c(c2)OCCO3)cc1[N+](=O)[O-]`, the AC50 is greater than 30 µM.

In the case of `Cc1nc(N2CCOCC2)nc(N2CCCCC2)c1[N+](=O)[O-]`, the AC50 is greater than 30 µM.

As for `N#CC1=C(SCc2ccccc2)NC(=O)CC1c1ccco1` (stereo not drawn), the AC50 was greater than 30 µM.

In the case of `CCCOc1ccccc1NC(=O)Nc1ccccc1Cl`, the AC50 is greater than 30 µM.

On to `O=C(c1ccc2c3n(nc2c1)-c1ccccc1CO3)N1CCOCC1`, for which the AC50 was 22.5 µM (active).

Consider `CCOC(=O)/C(C#N)=C/c1cn(CCC(=O)O)nc1-c1cccc(Br)c1`, for which the AC50 is greater than 30 µM.

As to `COc1ccc(C(=O)Nc2nc(C)cc(C)n2)cc1`, the AC50 was greater than 30 µM.

With `C=CCNc1nc(N)c(C(=O)Nc2cc(C)on2)s1`, the AC50 was greater than 30 µM.

With `CC(=O)N1CCN(c2ccccc2NC(=O)c2ccc(-c3cccc([N+](=O)[O-])c3)o2)CC1`, the AC50 was greater than 30 µM.

Turning to `COc1cc(Br)c(C2C(C#N)=C(N)Oc3n[nH]c(-c4cccnc4)c32)cc1OC` (stereo not drawn), the AC50 was greater than 30 µM.

As to `O=C(N/N=C/c1cccnc1)c1cc2c(ccc3ccccc32)o1`, the AC50 is greater than 30 µM.

For `O=C(c1ccco1)N(Cc1cccc([N+](=O)[O-])c1)c1ccc(Br)cc1`, the AC50 was greater than 30 µM.

In the case of `O=C(Nc1ccccc1C(=O)N1CCOCC1)c1cccnc1`, the AC50 is greater than 30 µM.

With `COc1ccc(S(=O)(=O)Nc2c(C(=O)O)[nH]c3ccc(OC)cc23)cc1`, the AC50 is greater than 30 µM.

On to `O=C(c1ccccc1)c1cnc(Nc2ccccc2Cl)s1`, for which the AC50 is greater than 30 µM.

On to `Cc1ccc(-c2cn3cccnc3n2)cc1NC(=O)c1cccs1`, for which the AC50 is greater than 30 µM.

Regarding `Cc1sc2ncnc(NCCCN3CCCC3=O)c2c1C`, the AC50 is greater than 30 µM.

With `COc1cccc(/C=N/n2nnnc2N)c1OCC#N`, the AC50 is greater than 30 µM.

As for `CC(C)(C)C(=O)c1cnc(Nc2ccccc2Cl)s1`, the AC50 was greater than 30 µM.

As for `CCN(C(=O)C1CCCN1S(=O)(=O)c1cccc2nsnc12)c1ccccc1` (stereo not drawn), the AC50 was greater than 30 µM.

As to `C/C(=N\NC(=O)c1nnn(-c2nonc2N)c1-c1ccccc1)c1cccnc1`, the AC50 is greater than 30 µM.

As for `O=[N+]([O-])c1cc(S(=O)(=O)c2ccc(N3CCCCC3)c([N+](=O)[O-])c2)ccc1N1CCCCC1`, the AC50 was greater than 30 µM.

Take `COc1ccc(/C=C2\Oc3cc(OCC(=O)N4CC(O)C[C@H]4C(=O)O)ccc3C2=O)c(OC)c1OC` (stereo partly drawn): the AC50 is greater than 30 µM.

For the compound `Cn1c(N=Nc2ccccc2)nc2ccccc21`, the AC50 was 27.9 µM (active).

`CC(=O)c1sc(NC(=O)CN2C(=O)NC3(CCCC3)C2=O)nc1-c1ccccc1`: the AC50 is greater than 30 µM.

Take `Nc1nonc1-n1nnc(C(=O)N/N=C/c2ccccc2Cl)c1-c1ccccc1`: the AC50 was greater than 30 µM.

As for `COc1ccc(C(=O)NNC(=O)c2ccccn2)cc1`, the AC50 is 14.9 µM (active).

With `COC1(OC)N=C(N)C2(C#N)C(c3ccc4c(c3)OCO4)C12C#N` (stereo not drawn), the AC50 is greater than 30 µM.

Regarding `CCC/C(=N/NC(=O)c1nnn(-c2nonc2N)c1CN1CCCCC1)c1ccccc1`, the AC50 is greater than 30 µM.

Take `CC(C)CC(=O)NC(=S)Nc1sc2c(c1C(N)=O)CCC2`: the AC50 is greater than 30 µM.

`N#Cc1sc2nc3c(c(-c4ccco4)c2c1N)CCCC3`: the AC50 was greater than 30 µM.

On to `Nc1nc(-c2ccccc2)nc(-c2ccccc2O)n1`, for which the AC50 is greater than 30 µM.

On to `Fc1ccc(-c2nc3n(n2)Cc2ccccc2-3)cc1`, for which the AC50 is greater than 30 µM.

`O=C(Nc1cccc(-c2cnc3ccccc3n2)c1)c1ccncc1`: the AC50 is greater than 30 µM.

On to `O=C(NCCN1CCN(Cc2ccccc2)CC1)Nc1cc(Cl)cc(Cl)c1`, for which the AC50 was greater than 30 µM.

`CCCCOC(=O)Nc1nnc(COc2ccccc2)s1`: the AC50 was greater than 30 µM.

Regarding `CC(C)(C)NC(=O)/C(=C\c1ccccc1F)NC(=O)c1ccc([N+](=O)[O-])cc1`, the AC50 is greater than 30 µM.

`COc1cc(C2c3sc(=O)[nH]c3SC3C4CCC(C4)C23)ccc1O` (stereo not drawn): the AC50 was greater than 30 µM.

As for `COc1cccc(-c2nc(-c3ccccc3)[nH]c(=O)c2C#N)c1`, the AC50 is greater than 30 µM.

As to `COc1ccc(-c2cc(C(=O)N3CCN(c4ccccc4)CC3)no2)cc1OC`, the AC50 is greater than 30 µM.

For the compound `Cc1cc(C)c2[nH]c(O)c(N=Nc3ccc(C(=O)O)cc3)c2c1`, the AC50 is greater than 30 µM.

In the case of `O=C(CSc1ccccn1)Nc1nc2ccc(Br)cc2s1`, the AC50 is greater than 30 µM.

As to `O=C(CNC(=O)c1ccccc1)N/N=C/C=C/c1ccccc1`, the AC50 was greater than 30 µM.

In the case of `O=C(O)COc1c(Cl)cc(/C=C2/NC(=O)NC2=O)cc1Br`, the AC50 is greater than 30 µM.

As for `CCCCc1ccc(NC(=O)N[C@H](C(=O)O)C(C)CC)cc1` (stereo partly drawn), the AC50 is greater than 30 µM.

In the case of `O=C(c1ccc(Cl)cc1)c1cnc(Nc2ccccc2)s1`, the AC50 was greater than 30 µM.

Consider `CCOC(=O)c1sc(NC(=O)C2CC2)cc1C`, for which the AC50 is greater than 30 µM.

Turning to `O=C(O)CCSc1nnc(-c2ccncc2)n1-c1ccccc1`, the AC50 was greater than 30 µM.

In the case of `NCCNc1ccc([N+](=O)[O-])c(NC2CC2)c1`, the AC50 was greater than 30 µM.

On to `CCOC(=O)c1c(NC(=O)CN2C(=O)NC3(CCCCC3C)C2=O)sc(C)c1CC` (stereo not drawn), for which the AC50 is greater than 30 µM.

Turning to `N#CC1=C2SCN(Cc3ccco3)CN2C(=O)CC1c1c(F)cccc1Cl` (stereo not drawn), the AC50 was greater than 30 µM.

Regarding `O=C(NC1(C(F)(F)F)NC(=O)N(Cc2cccnc2)C1=O)c1ccncc1` (stereo not drawn), the AC50 was greater than 30 µM.

With `O=C(Nc1cccc(Cl)c1N1CCOCC1)c1ccc(Br)o1`, the AC50 is greater than 30 µM.

As to `CC(=O)c1sc(NC(=O)CN2C(=O)C3CCCCC3C2=O)nc1-c1ccccc1` (stereo not drawn), the AC50 is greater than 30 µM.

With `CCC(C)Nc1nc(N)c([N+](=O)[O-])c(N2CCCCCC2)n1` (stereo not drawn), the AC50 was greater than 30 µM.

`O=C(COC(=O)c1cccs1)Nc1ccc(Cl)cn1`: the AC50 is greater than 30 µM.

Consider `Cc1ccc(OCC(=O)N2CCN(c3nnc(-c4ccccc4)c4ccccc34)CC2)cc1`, for which the AC50 was greater than 30 µM.

With `Nc1nccnc1C(=O)N/N=C/c1ccco1`, the AC50 is greater than 30 µM.

On to `Cc1nc2sc3c(c2c(=O)o1)CC(C)(C)OC3`, for which the AC50 is greater than 30 µM.

In the case of `CCc1c(C)c(C#N)c2nc3ccccc3n2c1NC`, the AC50 is greater than 30 µM.

`COc1cccc(/C=c2\s/c(=C\C(=O)C(C)(C)C)[nH]c2=O)c1`: the AC50 was greater than 30 µM.

Turning to `COc1ccc(-c2nnc(SCC(=O)Nc3ccccc3OC)o2)cc1`, the AC50 was greater than 30 µM.

For `CC(=O)Nc1ccc(Nc2ncnc(N)c2[N+](=O)[O-])cc1`, the AC50 is greater than 30 µM.

Consider `COc1cc(/C=N/NC(=O)c2cccc(C(=O)N/N=C/c3ccc(O)c(OC)c3)n2)ccc1O`, for which the AC50 is greater than 30 µM.

As to `COc1ccc(Nc2sc(C(=O)c3ccc(Cl)cc3)c(N)c2C(=O)Nc2ccccc2OC)cc1`, the AC50 was greater than 30 µM.

In the case of `O=S(=O)(c1cccc(NC(=S)NCc2ccco2)c1)N1CCOCC1`, the AC50 was greater than 30 µM.

With `CCOC(=O)c1sc(NC(=O)C2CC2)nc1C`, the AC50 is greater than 30 µM.

With `Nc1nonc1-n1nnc(C(=O)N/N=C/c2ccncc2)c1CSc1ccc(Cl)cc1`, the AC50 was greater than 30 µM.

As for `Nc1c(S(=O)(=O)c2ccccc2)nnn1-c1ccccc1`, the AC50 is greater than 30 µM.

Regarding `CC(=O)c1cccc(NC(=S)NC(=O)CC(C)C)c1`, the AC50 is greater than 30 µM.

As to `CCOc1ccc(S(=O)(=O)Nc2cccc(C(=O)NCCCn3ccnc3)c2)cc1`, the AC50 was greater than 30 µM.

Take `COc1ccc(NC(=O)CN(C)C2CCCCC2)c([N+](=O)[O-])c1`: the AC50 was greater than 30 µM.

Take `Oc1ccc(-c2csc(Nc3ccccn3)n2)c(O)c1`: the AC50 is greater than 30 µM.

Take `CCOc1ccc2ccccc2c1/C=N/n1cncn1`: the AC50 is greater than 30 µM.

Turning to `COc1ccccc1N1CCN(C(=O)c2cc(-c3ccccc3)on2)CC1`, the AC50 is greater than 30 µM.

As to `COc1ccc(CCn2cnc(=O)c(C#N)c2C)cc1OC`, the AC50 is greater than 30 µM.

As for `C#CCOCCOCCOCCNc1nc(N2CCN(C(=O)CCCCCCCCCCNC(=O)[C@H]([C@@H](C)CC)n3cc(CCCCCN)nn3)CC2)nc(N2CCN(C(=O)CCCCCCCCCCNC(=O)[C@H](CO)n3cc(CCCCCN)nn3)CC2)n1`, the AC50 was greater than 30 µM.

As to `O=C1CC(c2cccs2)CC2=C1C(c1ccccc1)n1ncnc1N2` (stereo not drawn), the AC50 is greater than 30 µM.

On to `COC(=O)C1(C#N)C(c2ccccc2)C1(C(=O)OC)C(=O)OC` (stereo not drawn), for which the AC50 was greater than 30 µM.

Consider `O=[N+]([O-])c1cc(S(=O)(=O)N2CCCCC2)ccc1NCCCN1CCOCC1`, for which the AC50 is greater than 30 µM.

As for `CNC(=O)c1ccc(NC(=O)C2CCN(c3ncnc4sc(C)c(C)c34)CC2)cc1`, the AC50 is greater than 30 µM.

For the compound `CCCCCCCCCCCCCCCC[N+](C)(C)CC`, the AC50 is greater than 30 µM.

For `CN(c1nc2nonc2nc1NC1CC1)C1CCOC1` (stereo not drawn), the AC50 was greater than 30 µM.

As to `Cc1ccc(-c2nc3n(n2)Cc2ccccc2-3)cc1`, the AC50 was greater than 30 µM.

For `CC(C)OCCCNc1nc2c([nH]1)c(=O)n(C)c(=O)n2C`, the AC50 was greater than 30 µM.

For `CCc1cc(C(=O)c2ccc(OC)cc2)c(NC(=O)COCC(=O)O)s1`, the AC50 was greater than 30 µM.

For `Cc1cccc(C(=O)O/N=C(\N)c2cccc([N+](=O)[O-])c2)c1`, the AC50 was greater than 30 µM.

For `O=C1c2cnc3nc(SCc4ccccc4)nn3c2CC2c3ccccc3CCN12` (stereo not drawn), the AC50 is greater than 30 µM.
